Several values for one entry are separate records, joined by “and”; a condition that tells them apart may be missing. Equal entries are not always repeated. The campaign covered roughly 1,300 compounds. About 750 (58%) were called active. This is one part of the list. A number with no mark means an inactive call.

In the experiment the target is Sulfhydryl oxidase 1 (Homo sapiens) (UniProt O00391). Put plainly: QSOX1 enzyme inhibitors, primary screen, biochemical, ROS-Glo H2O2 luminescence, HTS (AID 1347418). Conditions: recombinant QSOX1, ROS-Glo H2O2 luminescence; at 12.5 µM; active compounds read high; active = any value above zero.
Sulfhydryl oxidase 1 (Homo sapiens), sequence (O00391 whole entry, looked up): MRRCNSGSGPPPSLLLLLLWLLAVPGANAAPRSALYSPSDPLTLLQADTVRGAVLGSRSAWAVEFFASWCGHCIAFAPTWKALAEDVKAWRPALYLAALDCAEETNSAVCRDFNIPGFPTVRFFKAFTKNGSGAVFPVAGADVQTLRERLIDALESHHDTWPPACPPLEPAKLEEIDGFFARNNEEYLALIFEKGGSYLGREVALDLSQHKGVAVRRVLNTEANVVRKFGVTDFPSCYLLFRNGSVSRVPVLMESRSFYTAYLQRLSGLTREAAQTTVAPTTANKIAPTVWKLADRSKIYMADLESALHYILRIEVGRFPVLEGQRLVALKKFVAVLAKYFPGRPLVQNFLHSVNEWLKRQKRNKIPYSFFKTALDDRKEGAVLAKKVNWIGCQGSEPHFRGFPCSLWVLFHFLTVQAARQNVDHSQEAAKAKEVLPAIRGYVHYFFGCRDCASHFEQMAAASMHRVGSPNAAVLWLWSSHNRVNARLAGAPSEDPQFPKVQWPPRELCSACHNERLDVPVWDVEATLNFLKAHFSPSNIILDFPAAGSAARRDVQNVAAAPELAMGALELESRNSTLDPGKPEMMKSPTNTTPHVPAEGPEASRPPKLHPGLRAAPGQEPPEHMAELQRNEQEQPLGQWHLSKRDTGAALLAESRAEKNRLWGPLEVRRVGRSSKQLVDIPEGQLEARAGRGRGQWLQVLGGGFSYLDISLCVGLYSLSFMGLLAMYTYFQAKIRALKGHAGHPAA
Broadly, the inhibition is the change of the read-out against control, counted positive when it falls. Take `OCC1NCC(O)C(O)C1O` (centres undefined): the inhibition was 0.3% (active). Regarding `CC(C)(C)C(=O)Oc1ccc(S(=O)(=O)Nc2ccccc2C(=O)NCC(=O)O)cc1`, the inhibition was -1%.

Turning to `NC(N)=NC(=O)c1nc(Cl)c(N2CCCCCC2)nc1N`, the inhibition was 1.7% (active). As to `NC(Cc1cccc(-c2ccccc2CP(=O)(O)O)c1)C(=O)O` (centres undefined), the inhibition is -2%. The same measure for `O=C1c2c(O)ccc(O)c2C(=O)c2c(NCCNCCO)ccc(NCCNCCO)c21`: 42% (active). For the compound `CN(C)CCCO[C@@H]1[C@H]2OC(C)(C)O[C@H]2O[C@@H]1C(O)CO` (some centres undefined), the inhibition is 1.3% (active).

`CCCCN1CCC(n2c(=O)[nH]c3ccccc32)CC1`: the inhibition is -1.6%.

Turning to `CC(C)NCC(O)c1ccc(O)c(O)c1` (centres undefined), the inhibition is 4.8% (active) and 11.3% (active).

Consider `NC(N)=NCc1cccc(I)c1`, for which the inhibition was 3.9% (active).

With `CO[C@@]1(NC(=O)CSCC#N)C(=O)N2C(C(=O)O)=C(CSc3nnnn3C)CS[C@@H]21`, the inhibition was 0.7% (active). For the compound `NC[C@H]1O[C@@H](n2cnc3c(N)ncnc32)[C@H](O)[C@@H]1O`, the inhibition was -4.6%. The result for `CC[C@@H](CO)Nc1nc(NCc2ccccc2)c2ncn(C(C)C)c2n1` reads 6.3% (active). Turning to `CN1CCC(=C2c3ccccc3C=Cc3ccccc32)CC1`, the inhibition is 2.2% (active). The result for `CCOC(=O)C1=C[C@]2(CC)CCCN3CCc4c(n1c1ccccc41)[C@@H]32` reads 0.9% (active). The result for `CCC(C)N(C)C(=O)c1cc2ccccc2c(-c2ccccc2Cl)n1` (centres undefined) reads -1.2%; that for `O=C(c1cc(O)c(O)c([N+](=O)[O-])c1)c1ccccc1F`, 14.2% (active).

For the compound `COc1ccccc1N1CCN(CCCCNC(=O)c2ccc3ccccc3c2)CC1`, the inhibition was 12.2% (active). The result for `O=C(O)[C@@H]1C[C@H](C(=O)O)N1` reads -6.9%; that for `CCCC[C@@]1(C2CCCC2)Cc2cc(OCC(=O)O)c(Cl)c(Cl)c2C1=O`, 4.2% (active). The result for `CC1COc2c(N3CCN(C)CC3)c(F)cc3c(=O)c(C(=O)O)cn1c23` (centres undefined) reads -1.5%; that for `CSc1ccc2c(c1)N(CCC1CCCCN1C)c1ccccc1S2` (centres undefined), 46.5% (active).

For `Nc1ccc2c3c(cccc13)C(=O)NC2=O`, the inhibition was 7.4% (active). As for `Cc1nc2c([nH]1)c(=O)n(C)c(=O)n2Cc1ccco1`, the inhibition is -1.4%. On to `CCN1C(=O)C=CC1=O`, for which the inhibition is -3.8%. The result for `NC(N)=NCCC[C@H](N)C(=O)O` reads 6% (active); that for `CC1=C(C(=O)O)N2C(=O)[C@@H](NC(=O)C(N)c3ccccc3)[C@H]2SC1` (some centres undefined), 2.2% (active). The result for `NS(=O)(=O)C1=[C+]C=[C+]c2c1c([N+](=O)[O-])cc1nc([O-])c([O-])nc21` reads -4.9%.

Turning to `COc1cc2nc(N3CCN(C(=O)OCc4ccccc4)C(C(=O)NC(C)(C)C)C3)nc(N)c2cc1OC` (centres undefined), the inhibition was 4.3% (active). The same measure for `CC(C)NNC(=O)c1ccncc1`: 1.1% (active); for `CCN(CC)CCCN(c1ccccc1)C1Cc2ccccc2C1`: 40.2% (active); for `Nc1ccc(S(=O)(=O)Nc2ccnn2-c2ccccc2)cc1`: -1.7%. The result for `CC(C)CC(NP(=O)(O)O[C@@H]1O[C@@H](C)[C@H](O)[C@@H](O)[C@H]1O)C(=O)NC(Cc1c[nH]c2ccccc12)C(=O)O` (some centres undefined) reads 4.6% (active); that for `NCCNC(=O)c1ncsc1-c1cccc(F)c1`, 0.5% (active); that for `CCCCCCC(=O)OC1CC(C)(C)NC(C)(C)C1`, 1.1% (active). For the compound `Nc1ncnc2c1ncn2[C@@H]1O[C@H](COP(=O)(O)CP(=O)(O)OP(=O)(O)O)[C@H](O)C1O` (some centres undefined), the inhibition is -6.5%. The same measure for `C=CCN1CCc2c(cc(O)c(O)c2Cl)C(c2ccccc2)C1` (centres undefined): 31.6% (active).

For `CN1CCc2cc(O)c(O)cc2C(c2ccccc2)C1` (centres undefined), the inhibition is 14.7% (active). The result for `C/C(=C\c1ccc(C(=O)O)cc1)c1ccc2c(c1)C(C)(C)CCC2(C)C` reads 1.8% (active); that for `CCOC(=O)C12CC1/C(=N/O)c1ccccc1O2` (centres undefined), 0.7% (active); that for `CCn1ccnc1CC1COc2ccccc2O1` (centres undefined), 0.9% (active). `Oc1ccc(Cn2cc[nH]c2=S)cc1`: the inhibition is 5.9% (active). Consider `CC(C)ON([C@@H](C(=O)NO)C(C)C)S(=O)(=O)c1ccc(-c2ccccc2)cc1`, for which the inhibition is 8.9% (active). As to `CNCC(O)c1ccc(O)c(O)c1` (centres undefined), the inhibition was 2.8% (active). As for `COc1cc([C@@H]2c3cc4c(cc3[C@H](O)C3COC(=O)[C@@H]32)OCO4)cc(OC)c1OC` (some centres undefined), the inhibition was 1.1% (active). The result for `N[C@@H](CC(=O)O)C(=O)O` reads 4.2% (active); that for `C#CCN(C)CCCOc1ccc(Cl)cc1Cl`, -1.5%. In the case of `COc1cc2nc(N3CCN(C(=O)C4CCCO4)CC3)nc(N)c2cc1OC` (centres undefined), the inhibition is 0.3% (active). For `Cc1cc(C(C)(C)C)cc(C)c1CC1=NCCN1`, the inhibition was 3.9% (active).

For the compound `Nc1nc(Cl)nc2c1ncn2[C@@H]1O[C@H](CO)[C@H](O)C1O` (some centres undefined), the inhibition was -0.3%. Turning to `N=c1ccn2c(n1)OC1C(O)[C@@H](CO)O[C@H]12` (some centres undefined), the inhibition was 7.2% (active). With `NC(=S)c1ccc[n+]([C@@H]2O[C@@H](COP(=O)([O-])OP(=O)(O)OC[C@H]3O[C@@H](n4cnc5c(N)ncnc54)C(OP(=O)(O)O)[C@H]3O)C(O)C2O)c1` (some centres undefined), the inhibition is 3.1% (active). The result for `CC1=NS(=O)(=O)c2cc(Cl)ccc2N1` reads -1.4%. The result for `Cc1cccc(C2CN(C)CCc3c2cc(O)c(O)c3Cl)c1` (centres undefined) reads 25% (active). The result for `CCN(CC)CCNC(=O)c1ccc(N)cc1` reads -7.4%; that for `OC(CCN1CCCCC1)(c1ccccc1)C1CC2C=CC1C2` (centres undefined), 2.7% (active). For `Cn1cc(C2=C(c3ccc(Cl)cc3Cl)C(=O)NC2=O)c2ccccc21`, the inhibition is -1.7%. On to `COc1cc2c(CCNC(C)=O)c[nH]c2cc1Cl`, for which the inhibition is -1.4%. Turning to `O=c1ccn([C@@H]2O[C@H](COP(=O)(O)OP(=O)(O)O)[C@@H](O)[C@H]2O)c(=O)[nH]1`, the inhibition is -4.1%. Regarding `Nc1ccc(CCNc2ncnc3c2ncn3C2OC(CO)C(O)C2O)cc1` (centres undefined), the inhibition is 4% (active). `O=c1[nH]c2ccccc2c2ccccc12`: the inhibition is -9.8%.

`O=c1oc(Cl)c(Cl)c2ccccc12`: the inhibition is -1.8%. The result for `CNC(=O)[C@H]1O[C@@H](n2cnc3c(NCc4cccc(I)c4)ncnc32)C(O)[C@H]1O` (some centres undefined) reads -1.8%.

Consider `Cc1cn([C@H]2C[C@@H](N=[N+]=[N-])[C@@H](CO)O2)c(=O)[nH]c1=O`, for which the inhibition was 1.9% (active).

For `CC(C)NC[C@H](O)COc1ccc(CC(N)=O)cc1`, the inhibition is 5.2% (active). Regarding `CN(C)c1nc2c(Br)c(Br)c(Br)c(Br)c2[nH]1`, the inhibition was 7% (active). As for `O=c1c(O)c(-c2ccc(O)cc2O)oc2cc(O)cc(O)c12`, the inhibition was 41.5% (active).

As for `Nc1ncnc2c1c(I)cn2[C@@H]1C[C@H](N)[C@@H](O)[C@H]1O`, the inhibition is 2.7% (active). The same measure for `O=C1NC(=O)c2cc(Nc3ccccc3)c(Nc3ccccc3)cc21`: 44.9% (active); for `C#CCN1C(C)=C(C(=O)OC)C(c2cccc([N+](=O)[O-])c2)C(C(=O)OCC)=C1C` (centres undefined): -3%; for `Cn1ccnc1`: -4.4%. The result for `Cc1ccc(Cl)c(Nc2ccccc2C(=O)O)c1Cl` reads 6.2% (active). With `N[C@H]1CONC1=O`, the inhibition is -12.9%.

Turning to `O=c1c(-c2ccc(O)cc2)coc2cc(O)cc(O)c12`, the inhibition was -5.9%.

Take `Oc1ccc(C2CNCc3sccc32)cc1O` (centres undefined): the inhibition is 15.7% (active). On to `COc1ccccc1N1CCN(CCN(C(=O)c2ccc(I)cc2)c2ccccn2)CC1`, for which the inhibition is 11.2% (active). With `CSc1ccccc1N1CCN(CCCCCC(=O)NC2CCCc3ccccc32)CC1` (centres undefined), the inhibition was -1.2%. On to `CNC1(C)C2CCC(C2)C1(C)C` (centres undefined), for which the inhibition is -2%. On to `COc1ccc(C2CNC(=O)C2)cc1OC1CCCC1` (centres undefined), for which the inhibition is -7.5%.

As to `Fc1cccc(/C=N/N=C/c2cccc(F)c2)c1`, the inhibition was 1.9% (active).

Turning to `CC1(C)CCC(NC(=O)[C@@H](N)CCC(=O)O)CC1`, the inhibition is -1.9%. For the compound `CC(=O)[C@]1(O)Cc2c(O)c3c(c(O)c2[C@@H](O[C@H]2C[C@H](N)[C@H](O)[C@H](C)O2)C1)C(=O)c1ccccc1C3=O`, the inhibition is -0.7%. The same measure for `COc1cc2nc(N3CCN(C(=O)c4ccco4)CC3)nc(N)c2cc1OC`: -0.3%. On to `CN1CCC2(CCN3CCc4c(oc5ccccc45)C3C2)N(C)C1=O` (centres undefined), for which the inhibition was -6.5%. `CCCCCC[C@@H]([C@@H](C)O)n1cnc2c(N)ncnc21`: the inhibition is -0.9%.

As to `CC(C)c1cccc(C(C)C)c1N1C(=O)c2ccc(O)cc2C1=O`, the inhibition is 0.3% (active). Regarding `CC(C)NCC(O)COc1cccc2ccccc12` (centres undefined), the inhibition was -1.6%. The result for `C[C@]12CCC(=O)C=C1CC[C@@H]1[C@@H]2CC[C@@]2(C)[C@H]1CC[C@]2(O)C(=O)CO` reads 1.9% (active); that for `CO/N=C(\C(=O)N[C@@H]1C(=O)N2C(C(=O)O)=C(COC(C)=O)CS[C@H]12)c1csc(N)n1`, -6.9%. The result for `NC(N)=NC(=O)Cc1c(Cl)cccc1Cl` reads -6.8%; that for `CN(C)c1nc(N)c(C(=O)N=C(N)N)nc1Cl`, 0.7% (active); that for `NCCCCCC(=O)O`, 5% (active). The result for `N[C@H](CCCP(=O)(O)O)C(=O)O` reads -1.3%; that for `N#CC(C#N)=C(N)/C(C#N)=C/c1ccc(O)cc1`, 11.6% (active); that for `CN[C@H](CC(C)C)C(=O)N[C@H]1C(=O)N[C@@H](CC(N)=O)C(=O)N[C@H]2C(=O)N[C@H]3C(=O)N[C@H](C(=O)N[C@H](C(=O)O)c4cc(O)cc(O)c4-c4cc3ccc4O)[C@H](O)c3ccc(c(Cl)c3)Oc3cc2cc(c3O[C@@H]2O[C@H](CO)[C@@H](O)[C@H](O)[C@H]2O[C@H]2C[C@](C)(N)[C@H](O)[C@H](C)O2)Oc2ccc(cc2Cl)[C@H]1O`, 3.1% (active).

With `C=CCN1CCc2cc(O)c(O)cc2C(c2ccccc2)C1` (centres undefined), the inhibition was 18% (active). As to `NC1C=CC=C(C(=O)O)C1` (centres undefined), the inhibition was -2.2%. Regarding `O=S(=O)(c1cccc2c(I)cccc12)N1CCCNCC1`, the inhibition was 8.3% (active). The result for `O=C1C2C=CC=CC2=NC(=S)N1CCN1CCC(=C(c2ccc(F)cc2)c2ccc(F)cc2)CC1` (centres undefined) reads 4.4% (active); that for `O=C(O)C1CN(CCCP(=O)(O)O)CCN1` (centres undefined), 2.1% (active). Turning to `CC[C@H](C)C(=O)O[C@H]1CCC=C2C=C[C@H](C)[C@H](CC[C@@H]3C[C@@H](O)CC(=O)O3)[C@H]21`, the inhibition is -6.8%. The same measure for `CC(=O)[C@H]1CC[C+]2C3CC=C4C[C@@H](OS(=O)(=O)[O-])CC[C@]4(C)C3CC[C@@]21C` (some centres undefined): 1.8% (active).

As to `COc1cc([C@@H]2c3cc4c(cc3[C@@H](O[C@@H]3O[C@@H]5CO[C@@H](C)O[C@H]5[C@H](O)[C@H]3O)[C@H]3COC(=O)[C@H]23)OCO4)cc(OC)c1O`, the inhibition was 0%. The same measure for `S=C([S-])OC1CC2C[C+]1C1CCCC21` (centres undefined): -1.8%; for `CC(C)(C)c1cc(/C=C(\C#N)C(N)=S)cc(C(C)(C)C)c1O`: 37.7% (active).
